Source: PubChem BioAssay
The list is not random: actives were taken first. Their share in the collection is about 19%.
TDP1 inh: qHTS Assay for Inhibitors of Tyrosyl-DNA Phosphodiesterase (TDP1). recombinant TDP1, AlphaScreen DNA substrate cleavage. Potency, µM (series often up to 130 µM), without a hit: at the highest dose activity change, negative = inhibition, usual class: inhibitors. 0.28% of 350,000 active. AID 485290, 2010; further: potency means the concentration at half of the fitted maximal effect; nearly all actives have a fitted effect of over 40% in size
Target sequence (Q9NUW8 whole entry, looked up): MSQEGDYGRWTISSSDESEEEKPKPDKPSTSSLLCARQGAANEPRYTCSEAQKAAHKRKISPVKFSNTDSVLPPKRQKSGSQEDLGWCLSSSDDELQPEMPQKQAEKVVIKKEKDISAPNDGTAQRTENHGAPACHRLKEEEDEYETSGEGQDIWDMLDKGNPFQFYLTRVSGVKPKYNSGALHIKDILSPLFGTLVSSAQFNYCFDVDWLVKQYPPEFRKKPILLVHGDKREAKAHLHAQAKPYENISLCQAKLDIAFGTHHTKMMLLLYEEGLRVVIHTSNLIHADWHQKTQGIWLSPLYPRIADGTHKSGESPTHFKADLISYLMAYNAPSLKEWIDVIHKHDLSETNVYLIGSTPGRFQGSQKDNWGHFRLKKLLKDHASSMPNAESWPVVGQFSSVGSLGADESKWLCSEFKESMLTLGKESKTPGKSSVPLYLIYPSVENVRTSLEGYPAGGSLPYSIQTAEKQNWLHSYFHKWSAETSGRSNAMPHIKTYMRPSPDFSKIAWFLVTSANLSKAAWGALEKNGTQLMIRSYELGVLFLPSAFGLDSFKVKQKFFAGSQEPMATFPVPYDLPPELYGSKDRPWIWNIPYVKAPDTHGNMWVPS
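Here, a 5' biotin and 3' phosphotyrosine-FITC DNA oligonucleotide reports Tdp1 activity: intact substrate bridges AlphaScreen beads, while cleavage leaves a 3' phosphate and drops signal. All incubations at room temperature.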
ELG1 repair inh: qHTS screen for small molecules that inhibit ELG1-dependent DNA repair in human embryonic kidney (HEK293T) cells expressing luciferase-tagged ELG1. HEK293T ELG1-luciferase reporter, luminescence, 16 h; DNA damage induced by 5-fluorouridine. Potency, µM (highest dose often 46.1 µM), for the others: at the top dose activity change, negative = inhibition, hits mostly inhibitors. 2.3% of 330,000 active; further: potency means the concentration at half of the fitted maximal effect; nearly all actives have a fitted effect of over 55% in size
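HEK293T cells expressing luciferase-tagged ELG1 (2,000/well) received 5-Fluorouridine plus compound or DMSO for 16 hr at 37 °C. Luciferase was read by ONE-Glo luminescence after 30 min at room temperature.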
IL1B secr inh: qHTS for Inhibitors of Inflammasome Signaling: IL-1-beta AlphaLISA Primary Screen; activity change, % at 57.5 µM; THP-1 LPS/ATP IL-1B secretion, AlphaLISA, 16 h; stronger effect = lower value; AID 743279, 2014; 4.7% of 360,000 active; in the data active means activity change below about -50%; inconclusive means mostly about -30% to -49%
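Secreted IL-1B measured by AlphaLISA bead assay after 16 h compound exposure of THP-1 cells; compounds (final up to 57.5 uM) added 1 h before LPS (250 ng/mL) and ATP (1.25 mM) stimulation; lower signal means less secretion.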
TDP1 cell CPT: qHTS for Inhibitors of human tyrosyl-DNA phosphodiesterase 1 (TDP1): qHTS in cells in presence of CPT; AID 686979, 2013; Potency, µM (highest dose often 46.2 µM), for the others: top-dose activity change, negative = growth inhibition, actives largely listed as inhibitors; chicken DT40 Tdp1-/-;hTDP1 cells + 20 nM CPT, ATP luminescence, 48 h; 12% of 420,000 active; further: potency means the concentration at half of the fitted maximal effect; nearly all actives have a fitted effect of over 55% in size
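Chicken DT40 Tdp1-/- cells complemented with human TDP1, 400 cells/well, exposed to compounds plus 20 nM camptothecin for at least 48 h at 37 C; viability read as ATP content by CellTiter-Glo luminescence.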
TDP1 cell noCPT: qHTS for Inhibitors of human tyrosyl-DNA phosphodiesterase 1 (TDP1): qHTS in cells in absence of CPT; DT40 Tdp1-/- hTDP1 cells, no CPT, ATP luminescence, 48 h; Potency, µM (highest dose often 46.2 µM), for inactives: top-dose activity change, negative = growth inhibition, actives largely listed as inhibitors; 15% of 420,000 active; further: potency means the concentration at half of the fitted maximal effect; nearly all actives have a fitted effect of over 55% in size
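Growth kinetics read by CellTiter-Glo luminescence after ≥48 hr at 37 °C. Cells: DT40 Tdp1-/- stably carrying human TDP1, 400 per well, compound exposure in the absence of CPT (DMSO vehicle).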
Giardia killer: Small Molecules that selectively kill Giardia lamblia: qHTS; AID 540267, 2011; 0.15% of 340,000 active; Giardia lamblia trophozoite viability; activity change, % at 7.66 µM, hits read low; in the data active means activity change below about -80%; inconclusive means between about -30% and that limit;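 further: parasites exposed to compound for two days anaerobically before the ATP read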
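Luminescence from cellular ATP indicates surviving trophozoites (100 cells/well) following 48 hrs anaerobic compound treatment at 37 deg C; signal develops 15-30 min at room temperature.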
* hit, by the source's call; ? = inconclusive; / = not tested or not shown; [ ] = remark or other dose. Unless noted, the call rests on the fitted dose curve; in most records, active means well fitted curve in the direction sought with a large enough effect; inconclusive means small, poorly fitted or top-dose-only effect, or another doubt; inactive means no such curve, though single readings can be large; an effect the other way counts as inactive or inconclusive. On the % scale 0 is the no-effect control and ±100 the full control effect.

SMILES	TDP1 inh	ELG1 repair inh	IL1B secr inh	TDP1 cell CPT	TDP1 cell noCPT	Giardia killer
Cc1ccc(N(CC(=O)Nc2cccc(Cl)c2C)S(=O)(=O)c2c(C)noc2C)cc1	-5%	/	/	?	?	/
C=CC1CN(C(=O)OCC(Cl)(Cl)Cl)C2CC3c4ccc(OC)cc4NC3C3CC1C2CO3 (centres undefined)	/	/	-10	?	18µM*	-14
CN(Cc1ccccc1)Cc1ccccc1	0%	/	/	19%	-14%	/
COc1ccc(CCN2C(=O)C3C(C2=O)C2C=CC3C23CC3)cc1OC (centres undefined)	8%	7%	-8	7%	-6%	-5
Cc1nn(CC(=O)NCc2ccc(F)cc2)c2ccccc12	9%	/	/	-16%	-18%	/
CC(SC#N)C(=O)C12CC3CC(CC(C3)C1)C2 (centres undefined)	3%	?	-96*	7.3µM*	4.6µM*	4
COc1cccc(NC(=O)CSc2ccc(-c3sc(C)nc3C)nn2)c1	2%	21µM*	-20	15µM*	15µM*	-5
COCCNC(=O)CN(C(=O)c1ccc(N2CCCC2)nc1)c1ccc(Cl)cc1	6%	-12%	23	?	-11%	-11
CCSC(N)=Nc1ccc(C(F)(F)F)cc1	10%[56.1 µM]	/	/	-6%	?	/
COC(=O)c1ccc(C(=O)OC)c(NC(=O)COC(=O)CC2CC3CCC2C3)c1 (centres undefined)	0%	-14%	8	?	23µM*	-3
Cc1cc(C)n(-c2nc3ccccc3c(=O)n2OCCOc2ccccc2)n1	4%[56.1 µM]	-23%	12	12µM*	18µM*	-12
Cc1cccc(NC(=O)CN2CCC(C(=O)c3ccc4c(c3)OCCO4)CC2)c1	10%	-26%	?	?	16µM*	10
CNC(=O)C[C@H]1C(=O)N(CCc2ccccc2)C[C@@H]1CSC	/	/	13	7%	3%	/
CCOc1ccccc1CNC(=O)c1ccc2c(c1)N(CC)CCS2	5%	-12%	-23	15µM*	9.2µM*	-7
CC(/C=C/c1ccccc1F)=N\NC(=O)c1ccccc1	4%	?	?	?	?	-1
Cc1oc(-c2ccccc2Cl)nc1Cn1c(SCc2cccc(F)c2)nc2cccnc21	6%	/	/	23µM*	26µM*	/
Cc1ccc2c(c1)S(=O)(=O)c1ccc3ccccc3c1N2	/	/	9	-1%	2%	-16
COCCn1nnnc1CN(Cc1ccco1)Cc1cc2cc3c(cc2[nH]c1=O)OCO3	3%	-30%	-11	?	-19%	-8
O=C(c1cc(Br)c[nH]1)N1CCSCC1	/	16%	-15	6%	10%	-20
O=C(NNC1=Nc2cccc3cccc1c23)c1ccc(Br)cc1	-3%	-7%	55	12µM*	13µM*	1
CCCCn1cc(S(=O)(=O)c2cccc(C)c2)c(=O)c2cc(F)c(N3CCOCC3)cc21	10%	/	/	?	?	/
O=C(O)CCn1c2c(c3ccccc31)C[C@H](NS(=O)(=O)c1ccc(F)cc1)CC2	/	/	/	-1%	-7%	/
CC1CN(C)CCC1OC(=O)c1ccccc1 (centres undefined)	/	3%	-12	1%	19%	-15
COc1ccc(NC(=O)CN(C)S(=O)(=O)c2ccc3[nH]c4c(c3c2)CCCC4)cc1Cl	11%	/	/	23µM*	?	/
CCN1C(=O)CCN(C2CCCC2)c2nc(Nc3ccc(C(=O)NC4CCN(C)CC4)cc3OC)ncc21	/	/	52	5.2µM*	7.3µM*	-4
SMILES	TDP1 inh	ELG1 repair inh	IL1B secr inh	TDP1 cell CPT	TDP1 cell noCPT	Giardia killer
C[N+](C)(C)c1ccc(/C=C/c2ccnc3ccccc23)cc1	/	/	/	0.79µM*	0.63µM*	/
COc1ccc(-c2nc(NC(=O)C3CC(=O)N(c4ccc5c(c4)OCCO5)C3)sc2C)cc1 (centres undefined)	3%	-7%	17	6.3µM*	6.3µM*	0
CCc1ccc(CN(Cc2cn[nH]c2-c2ccc(OC)cc2)C(=O)Nc2ccc(C)c(F)c2)cc1	6%	/	/	21µM*	18µM*	/
Cn1c2ccccc2c2cc([N+](=O)[O-])ccc21	/	0%	-22	10%	-26%	-27
O=[N+]([O-])c1ccc(NCCCNS(=O)(=O)c2ccc(Cl)cc2)c(Cl)c1	4%	-27%	1	21µM*	21µM*	-2
COc1ccccc1-n1cnc2sc(-c3ccccc3)cc2c1=O	-2%	?	-22	?	12µM*	-1
COc1ccc(-c2noc(C3CCCN(C(=O)c4ccccc4C)C3)n2)cc1 (centres undefined)	/	-22%	?	16µM*	12µM*	-4
S=C(NCCc1ccc(Cl)cc1)Nc1ccc(Cl)cc1Cl	-2%	-13%	-79*	?	?	0
COC(=O)c1c(-c2ccc(Cl)cc2)noc1N1CCN(c2ccccc2F)CC1	-3%	/	/	-1%	7%	/
CC(=O)c1ccc(N2CCN(c3ncnc4onc(-c5ccc(Cl)cc5)c34)CC2)cc1	1%	/	/	23µM*	16µM*	/
COC(=O)c1ccc2c(c1)N(CC(=O)Nc1ccc(C)cc1Cl)C(=O)c1ccccc1S2	1%	/	/	/	/	/
O=C(Cc1ccc(Cl)cc1)Nc1cccc(S(=O)(=O)N2CCCCC2)c1	-3%	?	-12	?	21µM*	2
COc1ccccc1N1CCN(CCC(=O)Nc2cccc(Cl)c2)CC1	/	-27%	0	-14%	-12%	23
O=C(Cn1nc(-c2ccccc2)nc(Cc2ccccc2)c1=O)Nc1ccc(Cl)cc1	0%	/	/	-5%	-10%	/
Clc1ccc(Cn2c(CN3CCCC3)nc3ccccc32)cc1	6%	-1%	/	?	7.2µM*	/
COc1ccc(/C=N/NC(=O)C(=O)/C=C2\NC3(CCCC3)Cc3ccccc32)cc1	3%	23µM*	-20	?	?	7
COCC(=O)Nc1cc(Cl)ccc1C	-5%	-11%	13	19%	3%	-15
COc1ccc(C[C@H]2COC(=O)[C@@H]2Cc2ccc(OC3OC(CO)C(O)C(O)C3O)c(OC)c2)cc1OC (some centres undefined)	-3%	-7%	38	?	21µM*	21
